Screening results from PubChem BioAssay.
CYP2C9 activ – human CYP2C9 activators, primary screen, biochemical, luminescence; recombinant CYP2C9, luciferin-H conversion; active compounds read high; factor 1 = untreated enzyme, 0 = blocked; activation factor at 5 µM; actives 1.4% (n = 96,000); AID 1024, 2008;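 active = activation factor of 2 or more for CYP2C9 at a 5 µM dose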
CYP2C19 inhib – blockers of cytochrome P450 2C19 activity – biochemical, luminescence, ADME assay, primary screen. P33261. CYP2C19 Supersomes, luciferin-H EGE luminescence, 30 min. inhibition, % at 5 µM. actives 21% (n = 96,000). AID 778, 2007;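 active = CYP2C19 inhibition above a set limit at 5 µM in the primary screen, cut at about 50% in these data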
Target sequence (P33261 whole entry, looked up): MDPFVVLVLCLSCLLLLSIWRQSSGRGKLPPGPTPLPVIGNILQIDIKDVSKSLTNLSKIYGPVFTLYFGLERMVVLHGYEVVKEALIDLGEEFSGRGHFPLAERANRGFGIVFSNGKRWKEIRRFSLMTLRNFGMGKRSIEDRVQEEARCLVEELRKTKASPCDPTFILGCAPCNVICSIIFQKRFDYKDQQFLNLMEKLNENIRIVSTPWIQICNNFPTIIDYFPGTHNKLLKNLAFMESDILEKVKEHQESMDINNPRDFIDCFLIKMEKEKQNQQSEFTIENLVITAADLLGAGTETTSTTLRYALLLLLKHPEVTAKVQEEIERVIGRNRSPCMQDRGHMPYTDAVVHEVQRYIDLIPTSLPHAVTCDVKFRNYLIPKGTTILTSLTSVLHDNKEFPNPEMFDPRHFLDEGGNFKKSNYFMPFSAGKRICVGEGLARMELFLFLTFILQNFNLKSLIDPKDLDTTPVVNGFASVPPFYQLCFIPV
CYP2C19 activ – human CYP2C19 activators, primary screen, biochemical, luminescence. activation factor at 5 µM. recombinant CYP2C19, luciferin-H EGE luminescence; active compounds read high; 0 = fully inhibited enzyme, 1 = untreated enzyme. 96,000 tested, under 10 active. Cytochrome P450 2C19 (Homo sapiens), P33261;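 active = activation factor of at least 2 at 5 µM in the primary screen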
Cav32 inh – Cav3.2 calcium influx blockers – cell-based, Fluo-4 calcium fluorescence, FDSS, MLSMR library, primary screen; Cav3.2-expressing cells; active compounds read low; Voltage-dependent T-type calcium channel subunit alpha-1H (Homo sapiens), O95180; B-score at 10 µM; actives 4% (n = 100,000);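 active = single-dose well whose peak fluorescence ratio is a statistical outlier from its plate by either plate-standardised score or position-corrected B-score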
CYP2C9 inh – blockers of cytochrome P450 2C9 activity – biochemical, luminescence, ADME assay, primary screen | CYP2C9 Supersomes, luciferin-H conversion | inhibition, % at 5 µM | actives 20% (n = 96,000) | AID 777, 2007;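 active = blocking of liver enzyme CYP2C9 beyond about 50% at 5 µM, limit read from the data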
Numbers stand for hits. The list is not random: actives were taken first. Their share in the collection is about 27%.

Screening CCC(C)Sc1nc2c(c(=O)[nH]c(=O)n2C)n1Cc1ccccc1Cl (stereo not given) returned CYP2C9 activ inactive, CYP2C19 inhib inactive, CYP2C19 activ inactive, Cav32 inh inactive and CYP2C9 inh inactive.
For Cn1nnnc1SCc1nnc(-c2ccc(F)cc2)o1 the results were CYP2C9 activ inactive, CYP2C19 inhib inactive, CYP2C19 activ inactive, Cav32 inh inactive and CYP2C9 inh inactive.
`Cc1nc(N2CCN(S(=O)(=O)c3ccccc3)CC2)c2cc(-c3ccccc3)sc2n1` gave CYP2C9 activ inactive, CYP2C19 inhib inactive, CYP2C19 activ inactive, Cav32 inh inactive and CYP2C9 inh 53.
Screening NC(=O)NC(c1ccccc1)c1cccc2ccccc12 (stereo not given) returned CYP2C9 activ inactive, CYP2C19 inhib 71.7, CYP2C19 activ inactive, Cav32 inh inactive and CYP2C9 inh inactive.
For CCOC(=O)c1ccc(N2CSC3=C(C#N)C(c4cccs4)CC(=O)N3C2)cc1 (stereo not given) the results were CYP2C9 activ inactive, CYP2C19 inhib 90, CYP2C19 activ inactive, Cav32 inh inactive and CYP2C9 inh 94.
For Cc1ccc2cc(CN(Cc3ccco3)C(=O)NC3CCCCC3)c(=O)[nH]c2c1C the results were Cav32 inh -4.36.
For Cc1ccc(-n2cc(C(=O)c3ccccc3O)cn2)cc1 the results were CYP2C9 activ inactive, CYP2C19 inhib 61, CYP2C19 activ inactive and CYP2C9 inh inactive.
Cc1ccc2c(c1)N(CC(=O)NCc1cccs1)C(=O)CO2 was read as CYP2C9 activ inactive, CYP2C19 inhib 68.4, CYP2C19 activ inactive, Cav32 inh inactive and CYP2C9 inh inactive.
For Cc1coc2c(C)c3oc(=O)c4c(c3cc12)CCCC4 the results were CYP2C9 activ inactive, CYP2C19 inhib inactive, CYP2C19 activ inactive, Cav32 inh inactive and CYP2C9 inh inactive.
CCOC(=O)c1ccccc1NC(=O)c1ccccc1SC was read as CYP2C9 activ inactive, CYP2C19 inhib inactive, CYP2C19 activ inactive, Cav32 inh inactive and CYP2C9 inh inactive.
Screening O=C(O)C1C2C=CC(O2)C1C(=O)NCCCn1ccnc1 (stereo not given) returned CYP2C9 activ inactive, CYP2C19 inhib inactive, CYP2C19 activ inactive, Cav32 inh inactive and CYP2C9 inh inactive.
O=C(c1ccc(Cl)cc1)C1C2C(=O)N(c3ccccc3)C(=O)C2C2CCCN21 (stereo not given) was read as CYP2C9 activ inactive, CYP2C19 inhib 79, CYP2C19 activ inactive, Cav32 inh -6.9 and CYP2C9 inh 78.
Nc1ccccc1C#Cc1cnccn1 was read as Cav32 inh inactive.
`CC(C)CCNC(=S)Nc1ccc(F)cc1` gave Cav32 inh inactive.
Screening Cc1ccc(S(=O)(=O)N(CC(=O)NCCC2=CCCCC2)Cc2ccccc2F)cc1 returned CYP2C9 activ inactive, CYP2C19 inhib inactive, CYP2C19 activ inactive, Cav32 inh inactive and CYP2C9 inh 51.7.
For Fc1ccc(-n2nnc(-c3nccs3)n2)cc1 the results were Cav32 inh inactive.
For COc1cccc(N2C(=O)CC(N3CCc4ccccc43)C2=O)c1 (stereo not given) the results were CYP2C9 activ inactive, CYP2C19 inhib 83, CYP2C19 activ inactive, Cav32 inh inactive and CYP2C9 inh inactive.
`CCN(CC)c1ncn(Cc2c(Cl)cccc2Cl)c2ncnc1-2` gave CYP2C9 activ inactive, CYP2C19 inhib inactive, CYP2C19 activ inactive, Cav32 inh inactive and CYP2C9 inh inactive.
Screening O=C(CN1C(=O)CSc2ccccc21)Nc1ccccc1C(=O)N1CCOCC1 returned CYP2C9 activ inactive, CYP2C19 inhib inactive, CYP2C19 activ inactive, Cav32 inh inactive and CYP2C9 inh inactive.
Screening Cc1ccc(C)c(N2CCN(C(=O)c3ccc(CS(=O)(=O)c4ccccc4C)o3)CC2)c1 returned CYP2C9 activ inactive, CYP2C19 inhib inactive, CYP2C19 activ inactive and CYP2C9 inh 69.
